# Hit rate of the full screen: of about 410,000 compounds, about 6,400 (1.6%) were called active. Inconclusive results (about 20%) are left out. The call rests on the fitted dose curve; in most records, active means well fitted inhibition curve with a large enough effect; inconclusive means small, poorly fitted or top-dose-only effect; inactive means no such curve, though single readings can be large or run the other way. What follows is part of a selection rich in actives, with near analogues and random picks from the rest.
# Target: Glucagon-like peptide 1 receptor (Homo sapiens) (UniProt P43220)
# Experiment: qHTS of GLP-1 Receptor Inverse Agonists (Inhibition Mode); further: nearly all actives have a fitted effect of over 55% in size
# Conditions: HEK293 GLP-1R CRE-luciferase, luminescence, 24 h, GLP-1R form is constitutively active; series mostly up to 38.3 µM; activity change, negative = inhibition: at the top concentration
# Procedure, shortened: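 qHTS in 1536-well format: reporter HEK293 cells expressing constitutive GLP-1R activity in DMEM + 10% Nu serum, 24 hr with compounds at 37 deg C, luminescence read after 12 min with detection reagent.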
# On the % scale 0 is the no-effect control and ±100 the full control effect; potency means the concentration at half of the fitted maximal effect.
# Glucagon-like peptide 1 receptor (Homo sapiens), sequence (P43220 whole entry, looked up): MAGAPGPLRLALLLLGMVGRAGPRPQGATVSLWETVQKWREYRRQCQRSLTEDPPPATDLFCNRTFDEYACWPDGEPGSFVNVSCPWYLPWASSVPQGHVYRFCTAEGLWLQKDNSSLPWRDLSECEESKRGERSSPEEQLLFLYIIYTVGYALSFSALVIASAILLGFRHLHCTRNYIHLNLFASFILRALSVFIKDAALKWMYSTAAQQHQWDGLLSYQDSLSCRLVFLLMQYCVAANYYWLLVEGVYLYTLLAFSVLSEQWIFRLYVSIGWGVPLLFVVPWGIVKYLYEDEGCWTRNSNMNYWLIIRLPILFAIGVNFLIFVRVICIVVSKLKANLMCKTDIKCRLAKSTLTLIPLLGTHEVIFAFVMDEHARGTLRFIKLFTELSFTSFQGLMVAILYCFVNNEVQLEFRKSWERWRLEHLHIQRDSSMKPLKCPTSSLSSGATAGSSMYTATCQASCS
Compound,Potency,"activity change, negative = inhibition"
C/C(=N/NC(=O)c1ccncc1)c1ccc2c(c1)OCO2,–,40.5% (inactive)
OCC1OC(n2cnc3c(N4CCCC4)ncnc32)C(O)C1O (stereo not drawn),–,3.56% (inactive)
OCCN1CCN(c2ncnc3c2ncn3[C@H]2CN(Cc3ccco3)C[C@@H](CO)O2)CC1,–,27.9% (inactive)
CCOc1nc(NCCN2CCOCC2)nc(Nc2ccc(C)cc2)n1,–,9% (inactive)
O=C1c2ccccc2C(=O)N1Cc1cc(-c2ccccc2Cl)no1,–,9.44% (inactive)
COc1ccc(C(C(=O)Nc2c(C)cccc2C)N2CCN(c3ccc(C)cc3)CC2)cc1 (stereo not drawn),–,3.35% (inactive)
Nc1ncnc2c1ncn2[C@@H]1O[C@H](C(=O)NCC(F)(F)F)[C@@H](O)[C@H]1O,–,25.4% (inactive)
Cc1[nH]c2ccccc2c1C(=O)C(=O)NCc1nnnn1-c1cccc(F)c1,–,9.36% (inactive)
CCOc1c(Br)cc(/C=C2\C(=O)N(CCC#N)N=C2C)cc1OC,–,-9.5% (inactive)
O=[N+]([O-])c1ccc(N2CCOCC2)cc1,–,2.47% (inactive)
Cc1ccccc1S(=O)(=O)NC(=O)C1(C)CCN1C(=O)Cc1ccc(Cl)cc1Cl (stereo not drawn),–,-6.45% (inactive)
Cn1ncc([N+](=O)[O-])c1C(=O)Nc1cc(Cl)ccc1Cl,–,-4.93% (inactive)
O=C(NC1CCCC1)C1c2ccccc2OCC(=O)N1CC(F)(F)F (stereo not drawn),–,20.3% (inactive)
COc1cccc2sc(N(CCCN(C)C)C(=O)C(c3ccccc3)c3ccccc3)nc12,5.62 µM (active),–
Cc1ccccc1NC(=O)CNc1ccccc1N1CCCCC1,7.94 µM (active),–
O=C(Nc1cccc2cccnc12)c1ccc2sc([C@H]3C[C@H](O)[C@@H](CO)O3)nc2c1,–,-7.33% (inactive)
Cc1noc(C)c1CSCC(=O)Nc1nc2ccc(Oc3ccccc3)cc2s1,7.94 µM (active),–
COc1ccc(Cl)cc1-n1c(C)cc(C(=O)OCC(=O)N2CC(=O)Nc3ccccc32)c1C,10 µM (active),–
Cc1sc2ncnc(SCC(=O)NC3CCS(=O)(=O)C3)c2c1C (stereo not drawn),–,-8.39% (inactive)
COc1cc2c(=O)n(C)c3ccccc3c2cc1OC,–,39.7% (inactive)
c1ccc2c(c1)nnn2-c1ccncc1,–,6.01% (inactive)

Compound,Potency,"activity change, negative = inhibition"
CCCCN1CC(N2CCN(Cc3cccc(C)c3)CC2)CS1(=O)=O (stereo not drawn),–,-22.9% (inactive)
COC(=O)C[C@@H]1C=C[C@@H](NC(=O)c2cccnc2)[C@@H](CO)O1,–,-5.33% (inactive)
O=S1(=O)CC(N2CCN(CCO)CC2)CN1C1CCCC1 (stereo not drawn),–,16.4% (inactive)
CC1CCc2sc(C(=O)NCC(c3ccco3)N3CCCCC3)cc2C1 (stereo not drawn),8.91 µM (active),–
Cc1cccc(C)c1-n1c(C)cc(/C=C2\C(=O)NN(c3ccccc3)C2=O)c1C,–,-33.4% (inactive)
CCc1ccccc1NC(=O)NCCN1CCCCC1,–,11.2% (inactive)
CC1Cc2ccccc2N1S(=O)(=O)c1cccc(C(=O)OCC(=O)N2CCOCC2)c1 (stereo not drawn),inactive,–
Cc1ccccc1N1CCN(Cc2nc(Cc3ccccc3F)no2)CC1,11.2 µM (active),–
O=C(C1=C[C@H](C2CC2)C[C@H](OCc2ccc(CO)cc2)O1)N1CCN(Cc2ccccc2)CC1,–,5.02% (inactive)
Oc1ccc(N2CCN(C(=S)NCc3ccccc3)CC2)cc1,–,-61.1% (inactive)
CCOC(=O)C1=CCC2C(=O)N(Cc3ccccc3)C(=O)C12 (stereo not drawn),–,19.7% (inactive)
CN(c1ccc(OCC(=O)O)cc1)S(=O)(=O)c1ccc2ccccc2c1,–,3.29% (inactive)
CCc1ccccc1NC(=S)Nc1cc(OC)c(NC(=O)C(C)C)cc1OC,–,-3.86% (inactive)
COc1ccc(CSc2nc(N3CCOCC3)c3c(c2C#N)CC(C)(C)OC3)cc1,–,-7.76% (inactive)
NC(=S)N/N=C/c1coc2cc(Cl)ccc2c1=O,inactive,–
Cc1nc(N2CCC(C)CC2)c2c(C)c(C(=O)Nc3cc(F)ccc3C)sc2n1,10 µM (active),–
COc1cccc(Nc2nc3ccccc3c3nncn23)c1,–,10.2% (inactive)
c1ccc(Cc2c(-c3ccco3)nc3c4ccccc4ccn23)cc1,–,-57% (inactive)
Cc1ccc([C@@H]2CC(=O)[C@@H]3CN(S(=O)(=O)c4ccc(C)cc4)[C@H](c4ccccc4F)C[C@@H]3N2S(=O)(=O)c2ccc(Cl)cc2)cc1,–,-28% (inactive)
COc1cccc(NC(=O)CN2CCN(c3nc(-c4cccc(OC)c4)cs3)CC2)c1,10 µM (active),–
COc1ccc(-c2nc3ccc(Br)cn3c2Cc2ccc(C)cc2)cc1OC,–,2.33% (inactive)

Compound,Potency,"activity change, negative = inhibition"
COc1ccc(C(CNC(=O)COc2ccccc2OC)N2CCCCC2)cc1 (stereo not drawn),–,-9.18% (inactive)
O=C1NC[C@H](CCCCN2C[C@H](Cc3ccc(O)cc3)N(CCc3ccccc3)C(=O)C2=O)N(CCc2ccccc2)C1=O,–,22% (inactive)
Cc1cccc(C)c1N1CCN(S(=O)(=O)N2CCCCC2)CC1,10 µM (active),–
CCN1C(=O)[C@H]2[C@@H](c3ccc(-c4ccc(OC)cc4)cc3)N[C@@](Cc3ccccc3)(C(=O)OC)[C@H]2C1=O,–,-7.01% (inactive)
Cc1ccc(NC(=O)CN2C(=O)C(c3ccc(F)cc3)=NC23CCCCCC3)c(C)c1,–,-6.38% (inactive)
Cc1nccn1-c1ccc(NC(=O)[C@H]2O[C@@H](n3ccc(=O)[nH]c3=O)[C@H](O)[C@@H]2O)cc1,–,8.26% (inactive)
CCOC(=O)/C(=N\Nc1ccccc1Cl)N(C)C1CCS(=O)(=O)C1 (stereo not drawn),–,-27.7% (inactive)
CCCCCN(C(=O)NC(=O)Nc1ccccc1OC)S(C)(=O)=O,–,-1.5% (inactive)
Cc1ccc(C(=O)NCCNS(=O)(=O)c2ccccc2)cc1,–,0.318% (inactive)
Cc1cccc(C(=O)NC(=S)N(C)C2CCCCC2)c1,–,-23.1% (inactive)
c1ccc(C[C@H]2CNCCN2CCC23CC4CC(CC(C4)C2)C3)cc1,10 µM (active),–
CCN1CCCC1CNC(=O)c1cc2c(=O)n(C)c3ccccc3c2n1C (stereo not drawn),–,2.81% (inactive)
CCc1ccccc1NC(=O)c1cnn(-c2ccc(F)cc2)c1C1CCNCC1,–,-22.5% (inactive)
O=C(NCCCN1CCN(c2ccc(F)cc2)CC1)Nc1ccc([N+](=O)[O-])cc1,11.2 µM (active),–
CCc1noc(C)c1C(=O)Oc1ccc(N(C)S(=O)(=O)c2ccc(C)c(C)c2)cc1,12.6 µM (active),–
COc1cc(C(O)c2nc(-c3cccc(C(=O)O)c3)cs2)ccc1F (stereo not drawn),–,30.9% (inactive)
CCc1cccc(CC)c1N1C(=O)CC(Sc2ccccc2N)C1=O (stereo not drawn),–,-11.6% (inactive)
CCCS(=O)(=O)N1CCC(CCOc2ccccc2)(C(=O)OCC)CC1,–,-4.3% (inactive)
Cc1cc(-c2ccccc2)n2nc(C)c(-c3ccccc3)c2n1,–,-1.84% (inactive)
CCN(CC)S(=O)(=O)c1ccc(-c2cn3ccc(C)cc3n2)cc1,–,15.4% (inactive)
O=C(CSc1nc(Nc2ccccc2)nc(N2CCOCC2)n1)Nc1cc(Cl)ccc1O,5.62 µM (active),–

# Reference: PubChem BioAssay AID624417 (National Center for Advancing Translational Sciences (NCATS), 2012)
